Results as given in PubChem BioAssay (NCI).
About 83,000 compounds went through this panel and 20% of them were active in at least one assay; those are over-represented in the sample as a whole.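 Plates (96-well) were seeded with cells, treated with compound at one concentration, and incubated for 48 hours before percent growth was determined.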 Unmarked numbers belong to inactive results. Active and inactive are the calls of the source. Rule for the calls: active = growth percent below 10; inactive = the rest.

Test system: MDA-MB-435 melanoma
Test: NCI-60 one-dose screen, 48 h (100 = growth as untreated, 0 = no growth, -100 = all killed)
Conditions: 10 µM unless noted

Q: `CC(C)(C)c1cc(NC(=O)Nc2ccc(-c3cn4c5c(sc4n3)CCc3c[nH]cc3-5)cc2)no1` was tested. Which growth did it give?
A: 26%

Q: For `NS(=O)(=O)c1ccc(Nc2nc(Nc3ccccc3)nc(N3N=C(c4ccc(Cl)cc4)CC3c3ccc(Cl)cc3)n2)cc1` (stereo not given), which growth is on record?
A: 39.1%

Q: `COc1ccc2sc(NC(=O)CCCCCCNC(=O)C(O)(O)C(F)(F)F)nc2c1` was tested. Which growth did it give?
A: 1.37% (active)

Q: For `N#C/C(=C\c1ccc(-c2ccc(Cl)cc2)o1)C(=O)Nc1ncc(Cc2ccc(Br)cc2)s1`, which growth is on record?
A: 11.3%

Q: `C#CCN(C)CCCOc1ccc(NCc2ccc(C(=O)NO)cc2)cc1Cl` was tested. Which growth did it give?
A: 9.64% (active)

Q: Which growth does the source give for `COc1ccc(C(=O)c2c(N)c(C#N)cn2-c2ccc(Cl)cc2Cl)cc1` here?
A: 97.4%

Q: With `C/C(=N\NC(=O)/C=C/CC(=O)O)c1nnn(-c2ccc([N+](=O)[O-])cc2)c1C` as the compound, how does the growth read?
A: 103%

Q: Which growth does the source give for `O=C(/C=C/c1ccc(F)cc1)Nc1cccc2cccnc12` here?
A: 107%

Q: `COc1ccccc1N1CCN(C2=C(Cl)C(=O)c3ncccc3C2=O)CC1` was tested. Which growth did it give?
A: 57.7%

Q: For `NS(=O)(=O)c1cccc(Nc2nc(SCC(=O)c3ccc(Cl)cc3)nc3c2CCC3)c1`, which growth is on record?
A: 99.2%

Q: Which growth does the source give for `CN(C)c1cccc2c(S(=O)(=O)Nc3cccc(-c4csc(NC(=O)CCCCCN5CCN(CCO)CC5)n4)c3)cccc12` here?
A: 65.6%

Q: How did the growth turn out when `O=c1nc(Nc2ccc([N+](=O)[O-])cc2O)sc2ccccc12` was run?
A: -42.9% (active)

Q: With `NC1C2CCC1CN(c1cnc(C(=O)Nc3cc(F)cc4cccnc34)cn1)C2` (stereo not given) as the compound, how does the growth read?
A: 75.5%

Q: Which growth does the source give for `COc1ccc(C2CC(c3cccc(OCCCCOc4cccc(C5=NOC(c6ccc(OC)cc6)C5)c4)c3)=NO2)cc1` (stereo not given) here?
A: 105%

Q: Which growth does the source give for `CCc1cc2c(cc1Cl)nc1c(=O)[nH]c(=O)nc-1n2CCOCC(C)(C)C` here?
A: 33.5%

Q: With `Clc1ccc2[nH]cc(-c3nn4cc(-c5ccncc5)nc4s3)c2c1` as the compound, how does the growth read?
A: 51%

Q: `CN1CCN(c2ccc(Nc3nc(NCCNS(=O)(=O)c4ccc5ccccc5c4)c4sccc4n3)cc2)CC1` was tested. Which growth did it give?
A: 53.7%

Q: How did the growth turn out when `CC(C)[C@H]1c2[nH]c3ccccc3c2C[C@H]2C(=O)N(CCCCCCC(=O)NO)CC(=O)N12` was run?
A: 74.9%

Q: `O=C(Nc1ccccc1)Nc1nc2ccc([N+](=O)[O-])cc2[nH]1` was tested. Which growth did it give?
A: 55.3%

Q: `N#Cc1c(-c2cccs2)cc(-c2cnccn2)nc1SCC(=O)N/N=C/c1ccncc1` was tested. Which growth did it give?
A: 104%

Q: For `O=C(/C=C/c1ccccc1)c1cccc(O)c1`, which growth is on record?
A: 95.9%

Q: For `O=C1[C@@H]2Cc3c([nH]c4ccccc34)[C@H](c3ccc(Br)cc3)N2C(=O)CN1C1CCN(Cc2c(Cl)cccc2Cl)CC1`, which growth is on record?
A: 100%

Q: How did the growth turn out when `COc1cccc2c1C=CC1(O2)Oc2cccc(OC)c2C=C1C` (stereo not given) was run?
A: -10.1% (active)

Q: How did the growth turn out when `CCN(CC)c1ccc(/C=N/NC(=O)c2ccc(NS(C)(=O)=O)cc2)cc1` was run?
A: 37.3%

Q: How did the growth turn out when `N#Cc1nc(-c2ccc(Cl)cc2)oc1N1CCC(S(=O)(=O)N2CCOCC2)CC1` was run?
A: 99%

Q: With `O=C(CCCCCC/C=C\c1csc(Br)n1)NO` as the compound, how does the growth read?
A: 84.4%

Q: For `COc1ccc(OC)c(NC(=O)CCCCCCNC(=O)C(O)(O)C(F)(F)F)c1`, which growth is on record?
A: 30.1%

Q: Which growth does the source give for `NCCNC(=O)c1cccc(COc2ccccc2NC(=O)c2cc(Br)c(Br)[nH]2)c1` here?
A: 96.2%

Q: How did the growth turn out when `C#CCOc1ccccc1C(OC(=O)c1ccccc1)C(=O)NC(C)(C)C(C)(C)C` (stereo not given) was run?
A: 96.2%

Q: For `O=C(CSc1nc2ccccc2c(=O)n1CCc1ccccc1)Nc1ccc(S(=O)(=O)Nc2ccc(Cl)nn2)cc1`, which growth is on record?
A: 99.8%

Q: For `O=C1CSC(c2cn(-c3ccccc3)nc2-c2ccc(Cl)cc2)N1c1ccccc1` (stereo not given), which growth is on record?
A: 103%

Q: `COc1ccc2c(c1)c(-c1nn3cc(-c4ccncc4)nc3s1)cn2C` was tested. Which growth did it give?
A: 96.3%

Q: For `O=C(/C=C/c1cc(Cl)ccc1Cl)Nc1ncc(Cc2ccc(Cl)cc2)s1`, which growth is on record?
A: -37% (active)

Q: `CC1=C(C)C(=O)C(Nc2cccc(C)c2)=C(Br)C1=O` was tested. Which growth did it give?
A: 109%

Q: Which growth does the source give for `COc1ccc(Cn2cc(C#N)c(N)c2C(C)=O)cc1` here?
A: 104%

Q: How did the growth turn out when `Cn1ncc2ncc(-c3ccc4ncc(C#N)c(N5CCc6cc(F)c(Cl)cc65)c4c3)cc21` was run?
A: 27.1%

Q: With `Cc1ccc2c(n1)C(=O)C(Cl)=C(Nc1ccc(C(F)(F)F)cc1)C2=O` as the compound, how does the growth read?
A: 95.8%

Q: For `CSc1ccc(/C(=N/N=C(N)N)c2ccc(F)cc2)cc1`, which growth is on record?
A: 10.6%

Q: How did the growth turn out when `CC(=O)OC[C@@]12Oc3c(cccc3-c3ccc(O)c4c3O[C@]3(COC(C)=O)C(=C4O)C(=O)C[C@H](C)[C@@H]3OC(C)=O)C(O)=C1C(=O)C[C@H](C)[C@@H]2OC(C)=O` was run?
A: 13%

Q: For `CCCCOc1ccc(S(=O)(=O)N2CCN(c3nc(C)cc(N4CCOCC4)n3)CC2)cc1`, which growth is on record?
A: 6.06% (active)

Test system: SW-620 colon
Test: as above
Conditions: 10 µM unless noted

Q: How did the growth turn out when `CC(C)(C)c1cc(NC(=O)Nc2ccc(-c3cn4c5c(sc4n3)CCc3c[nH]cc3-5)cc2)no1` was run?
A: 17.8%

Q: Which growth does the source give for `NS(=O)(=O)c1ccc(Nc2nc(Nc3ccccc3)nc(N3N=C(c4ccc(Cl)cc4)CC3c3ccc(Cl)cc3)n2)cc1` (stereo not given) here?
A: 54.4%

Q: `COc1ccc2sc(NC(=O)CCCCCCNC(=O)C(O)(O)C(F)(F)F)nc2c1` was tested. Which growth did it give?
A: 5.18% (active)

Q: With `N#C/C(=C\c1ccc(-c2ccc(Cl)cc2)o1)C(=O)Nc1ncc(Cc2ccc(Br)cc2)s1` as the compound, how does the growth read?
A: -40% (active)

Q: `C#CCN(C)CCCOc1ccc(NCc2ccc(C(=O)NO)cc2)cc1Cl` was tested. Which growth did it give?
A: 12.2%

Q: How did the growth turn out when `COc1ccc(C(=O)c2c(N)c(C#N)cn2-c2ccc(Cl)cc2Cl)cc1` was run?
A: 98.3%

Q: How did the growth turn out when `C/C(=N\NC(=O)/C=C/CC(=O)O)c1nnn(-c2ccc([N+](=O)[O-])cc2)c1C` was run?
A: 100%

Q: How did the growth turn out when `O=C(/C=C/c1ccc(F)cc1)Nc1cccc2cccnc12` was run?
A: 101%

Q: Which growth does the source give for `COc1ccccc1N1CCN(C2=C(Cl)C(=O)c3ncccc3C2=O)CC1` here?
A: 43.8%

Q: With `NS(=O)(=O)c1cccc(Nc2nc(SCC(=O)c3ccc(Cl)cc3)nc3c2CCC3)c1` as the compound, how does the growth read?
A: 102%

Q: `CN(C)c1cccc2c(S(=O)(=O)Nc3cccc(-c4csc(NC(=O)CCCCCN5CCN(CCO)CC5)n4)c3)cccc12` was tested. Which growth did it give?
A: 98.4%

Q: With `O=c1nc(Nc2ccc([N+](=O)[O-])cc2O)sc2ccccc12` as the compound, how does the growth read?
A: 22.3%

Q: For `NC1C2CCC1CN(c1cnc(C(=O)Nc3cc(F)cc4cccnc34)cn1)C2` (stereo not given), which growth is on record?
A: 25%

Q: How did the growth turn out when `COc1ccc(C2CC(c3cccc(OCCCCOc4cccc(C5=NOC(c6ccc(OC)cc6)C5)c4)c3)=NO2)cc1` (stereo not given) was run?
A: 32.9%

Q: How did the growth turn out when `CCc1cc2c(cc1Cl)nc1c(=O)[nH]c(=O)nc-1n2CCOCC(C)(C)C` was run?
A: 89.5%

Q: `Clc1ccc2[nH]cc(-c3nn4cc(-c5ccncc5)nc4s3)c2c1` was tested. Which growth did it give?
A: 50.7%

Q: Which growth does the source give for `CN1CCN(c2ccc(Nc3nc(NCCNS(=O)(=O)c4ccc5ccccc5c4)c4sccc4n3)cc2)CC1` here?
A: 35.2%

Q: Which growth does the source give for `CC(C)[C@H]1c2[nH]c3ccccc3c2C[C@H]2C(=O)N(CCCCCCC(=O)NO)CC(=O)N12` here?
A: 82.3%

Q: For `O=C(Nc1ccccc1)Nc1nc2ccc([N+](=O)[O-])cc2[nH]1`, which growth is on record?
A: 56%

Q: How did the growth turn out when `N#Cc1c(-c2cccs2)cc(-c2cnccn2)nc1SCC(=O)N/N=C/c1ccncc1` was run?
A: 112%

Q: Which growth does the source give for `O=C(/C=C/c1ccccc1)c1cccc(O)c1` here?
A: 104%

Q: Which growth does the source give for `O=C1[C@@H]2Cc3c([nH]c4ccccc34)[C@H](c3ccc(Br)cc3)N2C(=O)CN1C1CCN(Cc2c(Cl)cccc2Cl)CC1` here?
A: 92.7%

Q: `COc1cccc2c1C=CC1(O2)Oc2cccc(OC)c2C=C1C` (stereo not given) was tested. Which growth did it give?
A: 30%

Q: `CCN(CC)c1ccc(/C=N/NC(=O)c2ccc(NS(C)(=O)=O)cc2)cc1` was tested. Which growth did it give?
A: 40.5%

Q: `N#Cc1nc(-c2ccc(Cl)cc2)oc1N1CCC(S(=O)(=O)N2CCOCC2)CC1` was tested. Which growth did it give?
A: 95.9%

Q: With `O=C(CCCCCC/C=C\c1csc(Br)n1)NO` as the compound, how does the growth read?
A: 78.2%

Q: With `COc1ccc(OC)c(NC(=O)CCCCCCNC(=O)C(O)(O)C(F)(F)F)c1` as the compound, how does the growth read?
A: 6.62% (active)

Q: `NCCNC(=O)c1cccc(COc2ccccc2NC(=O)c2cc(Br)c(Br)[nH]2)c1` was tested. Which growth did it give?
A: 35.1%

Q: `C#CCOc1ccccc1C(OC(=O)c1ccccc1)C(=O)NC(C)(C)C(C)(C)C` (stereo not given) was tested. Which growth did it give?
A: 96.9%

Q: How did the growth turn out when `O=C(CSc1nc2ccccc2c(=O)n1CCc1ccccc1)Nc1ccc(S(=O)(=O)Nc2ccc(Cl)nn2)cc1` was run?
A: 91.3%

Q: With `O=C1CSC(c2cn(-c3ccccc3)nc2-c2ccc(Cl)cc2)N1c1ccccc1` (stereo not given) as the compound, how does the growth read?
A: 120%

Q: `COc1ccc2c(c1)c(-c1nn3cc(-c4ccncc4)nc3s1)cn2C` was tested. Which growth did it give?
A: 69.5%

Q: How did the growth turn out when `O=C(/C=C/c1cc(Cl)ccc1Cl)Nc1ncc(Cc2ccc(Cl)cc2)s1` was run?
A: 20.8%

Q: With `CC1=C(C)C(=O)C(Nc2cccc(C)c2)=C(Br)C1=O` as the compound, how does the growth read?
A: 107%

Q: With `COc1ccc(Cn2cc(C#N)c(N)c2C(C)=O)cc1` as the compound, how does the growth read?
A: 111%

Q: Which growth does the source give for `Cn1ncc2ncc(-c3ccc4ncc(C#N)c(N5CCc6cc(F)c(Cl)cc65)c4c3)cc21` here?
A: 54.4%

Q: With `Cc1ccc2c(n1)C(=O)C(Cl)=C(Nc1ccc(C(F)(F)F)cc1)C2=O` as the compound, how does the growth read?
A: -10.5% (active)

Q: For `CSc1ccc(/C(=N/N=C(N)N)c2ccc(F)cc2)cc1`, which growth is on record?
A: 22.2%

Q: With `CC(=O)OC[C@@]12Oc3c(cccc3-c3ccc(O)c4c3O[C@]3(COC(C)=O)C(=C4O)C(=O)C[C@H](C)[C@@H]3OC(C)=O)C(O)=C1C(=O)C[C@H](C)[C@@H]2OC(C)=O` as the compound, how does the growth read?
A: 17.8%

Q: How did the growth turn out when `CCCCOc1ccc(S(=O)(=O)N2CCN(c3nc(C)cc(N4CCOCC4)n3)CC2)cc1` was run?
A: 28.9%
